Results filed as inconclusive are left out. A call without a number means that no potency is given here. Unmarked numbers belong to inactive results. Active and inactive are the calls of the source. The call rests on the fitted dose curve; in most records, active means well fitted inhibition curve with a large enough effect; inconclusive means small, poorly fitted or top-dose-only effect; inactive means flat fitted curve, though single readings scatter.
What was measured:
CRL-7250 = normal cell line; assay: qHTS assay to identify novel small-molecules to repurpose for Merkel cell carcinoma treatment (AID 1296009); conditions: MCC and control cell lines, CellTiter-Glo viability, 72 h; at 44.8 µM (top of the series) unless noted
Summary of the method: (§1)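 Cells exposed to NPC (8-point) and MIPE (11-point) compound dilutions for 72 hr at 37 degree celsius; viability read by CellTiter-Glo luminescence, normalized to no-cell and DMSO in-plate controls.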

PAD = assay: qHTS profiling for inhibitors of Plasmodium falciparum proliferation (AID 504749); conditions: P. falciparum in erythrocytes, SYBR Green DNA, 72 h; series mostly up to 28.7 µM
Summary of the method: (§2)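 P. falciparum-infected erythrocytes (0.3% parasitemia, 2.5% hematocrit final) were exposed to compounds for 72 h at 37 C in 5% CO2, then lysed with SYBR Green buffer overnight at room temperature; parasite DNA fluorescence was normalized to artemisinin and DMSO controls.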

PC15 = assay: as above; conditions: P. falciparum in erythrocytes, SYBR Green DNA, 72 h; series mostly up to 28.7 µM
Summary of the method: as §2

PC26 = assay: as above; conditions: P. falciparum in erythrocytes, SYBR Green DNA, 72 h; series mostly up to 28.7 µM
Summary of the method: as §2

PC49 = assay: as above; conditions: P. falciparum in erythrocytes, SYBR Green DNA, 72 h; series mostly up to 28.7 µM
Summary of the method: as §2

SC27B = assay: as above; conditions: P. falciparum in erythrocytes, SYBR Green DNA, 72 h; series mostly up to 28.7 µM
Summary of the method: as §2

TAB109 = assay: as above; conditions: P. falciparum in erythrocytes, SYBR Green DNA, 72 h; series mostly up to 28.7 µM
Summary of the method: as §2

TAB113 = assay: as above; conditions: P. falciparum in erythrocytes, SYBR Green DNA, 72 h; series mostly up to 28.7 µM
Summary of the method: as §2

TAB165 = assay: as above; conditions: P. falciparum in erythrocytes, SYBR Green DNA, 72 h; series mostly up to 28.7 µM
Summary of the method: as §2

W2 = assay: as above; conditions: P. falciparum in erythrocytes, SYBR Green DNA, 72 h; series mostly up to 28.7 µM
Summary of the method: as §2

HACAT = assay: qHTS assay to identify novel small-molecules to repurpose for Merkel cell carcinoma treatment (AID 1296009); conditions: MCC and control cell lines, CellTiter-Glo viability, 72 h; at 44.8 µM (top of the series) unless noted
Summary of the method: as §1

MCC-13 = assay: as above; conditions: MCC and control cell lines, CellTiter-Glo viability, 72 h; series mostly up to 46 µM
Summary of the method: as §1

MCC-26 = assay: as above; conditions: MCC and control cell lines, CellTiter-Glo viability, 72 h; series mostly up to 46 µM
Summary of the method: as §1

MKL-1 = assay: as above; conditions: MCC and control cell lines, CellTiter-Glo viability, 72 h; series mostly up to 46 µM
Summary of the method: as §1
Further: nearly all actives have a fitted effect of over 60% in size.
Potency means the concentration at half of the fitted maximal effect.

In the case of `CN1CCCCC1CCN1c2ccccc2Sc2ccc(S(C)=O)cc21` (centres undefined), the outcome (CRL-7250) is reported as “inactive”.

With `CCOc1ccccc1O[C@H](c1ccccc1)[C@H]1CNCCO1` the outcome (CRL-7250) was “inactive”.

For `OC(CCN1CCCCC1)(c1ccccc1)c1ccccc1`, the outcome (CRL-7250) was “inactive”.

For `Cc1cccc(C)c1NC(=O)C(C)N` (centres undefined), the outcome (CRL-7250) was “inactive”.

`O=C(Nc1ccc(C(=O)O)c(O)c1)c1ccccc1` was tested, and the outcome (CRL-7250) was “inactive”.

In the case of `CNC(=O)Oc1ccc2c(c1)[C@]1(C)CCN(C)[C@@H]1N2C`, the outcome (CRL-7250) is reported as “inactive”.

For `CC(=O)OCC(=O)Nc1cc(C#N)cc(NC(=O)COC(C)=O)c1Cl`, the outcome (CRL-7250) was “inactive”.

In the case of `CCCCC(=O)O[C@]1(C(=O)CO)CC[C@H]2[C@@H]3CCC4=CC(=O)CC[C@]4(C)[C@H]3[C@@H](O)C[C@@]21C`, the outcome (CRL-7250) is reported as “inactive”.

For `CCc1cc2cc(OC)c(OC)cc2c(Cc2ccccc2)n1`, the outcome (CRL-7250) was “inactive”.

In the case of `COc1ccc(-c2nc3ccc(C4=NNC(=O)CC4C)cc3[nH]2)cc1` (centres undefined), the outcome (CRL-7250) is reported as “inactive”.

`COc1ccc2[nH]c(S(=O)Cc3ncc(C)c(OC)c3C)nc2n1` (centres undefined) was tested, and the outcome (CRL-7250) was “inactive”.

In the case of `CC(C)(O)C(Cl)(Cl)Cl`, the Potency (PAD) is reported as 3.55 µM (active), the Potency (PC15) is reported as 2.24 µM (active) and the Potency (PC26) is reported as 8.49 µM (active). For the same compound, the Potency (PC49) was 7.08 µM (active), the Potency (SC27B) was 4.47 µM (active) and the Potency (TAB109) was 3.16 µM (active). For the same compound, the Potency (TAB113) was 4.47 µM (active), the Potency (TAB165) was 1.78 µM (active) and the Potency (W2) was 1.51 µM (active). For the same compound, the outcome (HACAT) was “inactive”, the Potency (MCC-13) was “inactive” and the Potency (MCC-26) was “inactive”. The Potency (MKL-1) was “inactive”.

For `CCC(=O)O[C@]1(C(=O)SCF)[C@H](C)C[C@H]2[C@@H]3C[C@H](F)C4=CC(=O)C=C[C@]4(C)[C@@]3(F)[C@@H](O)C[C@@]21C`, the outcome (CRL-7250) was “inactive”.

`CC(C)NCC(O)COc1ccc(COCCOC(C)C)cc1` (centres undefined) was tested, and the outcome (CRL-7250) was “inactive”.

For `CNC(=O)Oc1cccc2ccccc12`, the Potency (PC49) was “inactive”, the Potency (SC27B) was “inactive” and the Potency (TAB109) was “inactive”. The Potency (TAB113) was “inactive”.

`COc1ccccc1OC(=O)Oc1ccccc1OC` was tested, and the outcome (CRL-7250) was “inactive”.

`Cc1c(N)cccc1C(F)(F)F` was tested, and the outcome (CRL-7250) was “inactive”.

`O=c1[nH]c(=O)c2ccccc2o1` was tested, and the outcome (CRL-7250) was “inactive”.

For `CCOC(C(=O)OCCN(C)C)(c1ccccc1)c1ccccc1`, the Potency (MCC-13) was “inactive”, the Potency (MCC-26) was “inactive” and the Potency (MKL-1) was “inactive”.

For `NC(N)=NCCC[C@H](N)C(=O)O`, the outcome (CRL-7250) was “inactive [at 4.96 µM]”.

`C=C1C(=C/C=C2\CCC[C@]3(C)[C@@H]([C@H](C)/C=C/[C@@H](O)C4CC4)CC[C@@H]23)C[C@@H](O)C[C@@H]1O` was tested, and the outcome (CRL-7250) was “inactive”.

For `c1ccc2c(c1)Sc1ccccc1N2CC1CN2CCC1CC2` (centres undefined), the Potency (MKL-1) was 23.7 µM (active).

For `O[C@@H](COc1cccc2ncccc12)CN1CCN(C2c3ccccc3[C@@H]3[C@H](c4ccccc42)C3(F)F)CC1` (some centres undefined), the outcome (CRL-7250) was “inactive”.

`CO/N=C(\C(=O)O)c1csc(NC(=O)CCl)n1` was tested, and the outcome (CRL-7250) was “inactive”.

For `CC1CCc2cc(F)cc3c(=O)c(C(=O)O)cn1c23` (centres undefined), the outcome (CRL-7250) was “inactive”.

In the case of `Cc1cccc(N(C)C(=S)Oc2ccc3ccccc3c2)c1`, the outcome (CRL-7250) is reported as “inactive”.

For `N/C(=N\N=C\c1ccc(Cl)cc1)N/N=C/c1ccc(Cl)cc1`, the outcome (CRL-7250) was “inactive”.
